# Assay results from PubChem BioAssay (NCI).
# Compounds without any hit were thinned out: in the full panel of roughly 83,000, 20% have a hit.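 Activity criterion: percent growth below 10, measured after cells in 96-well plates were exposed to a single compound concentration for 48 hours.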 Values without a mark were called inactive. Activity calls are given as the source filed them.
# Test system: COLO 205 colon
# Assay: NCI-60 one-dose screen, 48 h (100 = growth as untreated, 0 = no growth, -100 = all killed)
# Settings: 10 µM unless noted
row,SMILES,growth
1,O=C(Nc1ccc(Cl)cc1)C1=NCCCCN1,99.6%
2,Fc1ccc(/C=C/c2cc(/C=C/c3ccc(F)cc3)n(-c3cc(F)cc(F)c3)n2)cc1,119%
3,Nc1n[nH]c2cccc(C#Cc3cccc(C(=O)Nc4ccc(Cl)c(C(F)(F)F)c4)c3)c12,29.3%
4,CC/C(=C(/c1ccc(Cl)cc1)c1ccc(OCCN2CCCCCC2)cc1)c1ccccc1,37%
5,COC(CCP(=O)(c1ccccc1)c1ccccc1)(C(=O)c1ccccc1)c1ccccc1 (stereo not given),62.4%
6,CC(=O)CC(=O)c1ccccc1.[Cu+2],116%
7,CN1CCN(Cc2ccc(NC(=O)c3cncc(C#Cc4cnc(N)c5ccc(C#N)cc45)c3)cc2C(F)(F)F)CC1,-71.9% (active)
8,CNC(=O)c1cc(Oc2ccc3nc(NC(=O)NC(C)C)sc3c2)ccn1,78.8%
9,N/C(=N\c1nc2ccccc2s1)NC(=O)Nc1ccccc1,28.3%
10,CCOC(=O)/C(=C\c1ccccc1Cl)P(=O)(OCC)OCC,52.9%
11,O=C(/C=C/c1ccc(Cl)cc1)c1ccc(-n2cc(CN3CCN(c4cc5c(cc4F)c(=O)c(C(=O)O)cn5C4CC4)CC3)nn2)cc1,97.1%
12,COc1cc2cc(Oc3ccc(NC(=O)Nc4ccc(Cl)c(Cl)c4)cc3)c(C)nc2cc1OCCN1CCCCC1,112%
13,CCN(CC)CCN1C(=O)c2c(c(C)c3c(oc4cc(OC)ccc43)c2C)C1=O,99.1%
14,Cn1ncc(CC(=O)O)c1-n1nnc2cc(Cl)ccc2c1=O,118%
15,COc1ccc(CNc2ccc3nc(CCC4CCCCC4)[nH]c3c2)cc1,-23.9% (active)
16,CC(C)(C)[C@H](OCc1cn([C@H]2C[C@@H](O)[C@@H](CO)O2)c(=O)[nH]c1=O)c1ccc(C#Cc2ccccc2)cc1[N+](=O)[O-],79.1%
17,N#C/C(=C\c1cccc2cnccc12)N1N=NC2C=CC=CC21 (stereo not given),47.4%
18,Cc1c2cnccc2c(C)c2c1c1cc(C(=O)O)ccc1n2C,-9.71% (active)

row,SMILES,growth
1,COCCn1cc(-c2nc(-c3cc4cccnc4n3C)cs2)c2cc(OC)ccc21,50.4%
2,Cc1ccc(S(=O)(=O)N(CCC(=O)O)c2ccccc2)cc1,132%
3,C=CN(C(=O)N1CCN(c2cc3c(cc2F)c(=O)c(C(=O)O)cn3C2CC2)CC1)c1nc(-c2ccc(C)cc2)cs1,16.7%
4,CCOC(=O)/C(=C/c1ccc([N+](=O)[O-])cc1)C(=O)c1ccccc1,4.21% (active)
5,CC(C)C(=O)Nc1ncc(C(=O)NCCN(Cc2ccccc2)C(=O)c2ccc(S(=O)(=O)Nc3ccccc3)cc2)s1,118%
6,OC1CSSC1Cn1cnc2c(Nc3ccc(F)c(Cl)c3)ncnc21 (stereo not given),111%
7,CCCCCCCCNc1ncnc2c1ncn2Cc1nnc2c3ccccc3c(Cl)nn12,65.5%
8,CN1C(=O)N(C)C2C1NN=c1s/c(=C\c3ccc(F)cc3)c(=O)n12 (stereo not given),12.5%
9,COC(=O)c1cc(-c2cc(OC)c(OC)c(OC)c2)[nH]c1N/N=C/c1c(Cl)cccc1Cl,56.1%
10,COc1ccc(Nc2nc(Nc3cc(C)[nH]n3)c3cc(OC)c(OC)cc3n2)cc1,-61% [20 µM] (active)
11,CCN1C(=O)N(CC)C2C1NN=c1s/c(=C\c3ccc(F)cc3)c(=O)n12 (stereo not given),5.08% (active)
12,CC(C)c1nc(N(C)S(C)(=O)=O)nc(-c2ccc(F)cc2)c1/C=C/C(=O)C[C@@H](O)CC(=O)O,112%
13,C=C(C)[C@@H]1CC[C@]2(COCCCNCCCN)CC[C@]3(C)[C@H](CC[C@@H]4[C@@]5(C)CC[C@H](OCCCN)C(C)(C)[C@@H]5CC[C@]43C)[C@@H]12,-31.1% (active)
14,C=C(C)[C@@H]1CC[C@]2(COC(=O)c3cccnc3)CC[C@]3(C)[C@H](CC[C@@H]4[C@@]5(C)CCCN(C(=O)c6cccnc6)C(C)(C)[C@@H]5CC[C@]43C)[C@@H]12,27.9%
15,COc1cccc(C2C(C#N)=C(N)Oc3c2ccc2ccccc32)c1 (stereo not given),-41.8% (active)
16,C#Cc1cccc(Nc2ncnc3ccc(-c4cnc(Cl)c(NS(C)(=O)=O)c4)cc23)c1,-69.2% (active)
17,CCN1C(=O)N(CC)C2C1NN=c1s/c(=C3\C(=O)N(C)c4ccccc43)c(=O)n12 (stereo not given),8.01% (active)
